Source: PubChem BioAssay (NCATS)
Values joined by “and” are separate entries in the source; they are usually repeats but may differ in a detail not shown here. Equal entries are not always repeated. Records with an inconclusive call do not appear. Active and inactive are the calls of the source. Calls follow the shape of the dose curve; as a rule, active = well fitted curve in the direction sought with a large enough effect; inconclusive = small, poorly fitted or top-dose-only effect, or another doubt; inactive = no such curve, though single readings can be large; an effect the other way counts as inactive or inconclusive.

Assays:
[1] = qHTS Screen of the MIPE 4.0 Collection Against Ewings Sarcoma (RDES) (AID 1259252); conditions: RD-ES Ewing sarcoma viability, CellTiter-Glo, 48 h; series mostly up to 45.8 µM; also: nearly all actives have a fitted effect of over 35% in size; also: potency is read from the fitted curve at half-maximal effect
How it was run: (§1)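 Viability screen: 48 h incubation at 37C, 95% humidity, 5% CO2 with serially titrated compound, followed by CellTiter-Glo readout.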

[2] = qHTS Screen of the MIPE 4.0 Collection Against Ewings Sarcoma (TC71) (AID 1259253); conditions: TC71 Ewing sarcoma viability, CellTiter-Glo, 48 h; series mostly up to 45.8 µM; also: nearly all actives have a fitted effect of over 40% in size; also: potency is read from the fitted curve at half-maximal effect
How it was run: as §1

[3] = qHTS Screen of the MIPE 4.0 Collection Against Ewings Sarcoma (EW8) (AID 1259255); conditions: EW8 Ewing sarcoma viability, CellTiter-Glo, 48 h; series mostly up to 45.8 µM; also: nearly all actives have a fitted effect of over 35% in size; also: potency is read from the fitted curve at half-maximal effect
How it was run: as §1

[4] = qHTS Screen of the MIPE 4.0 Collection Against Ewings Sarcoma (TC32) (AID 1259256); conditions: TC32 Ewing sarcoma viability, CellTiter-Glo, 48 h; series mostly up to 45.8 µM; also: nearly all actives have a fitted effect of over 45% in size; also: potency is read from the fitted curve at half-maximal effect
How it was run: as §1

[5] = Identifying Small Molecule Inhibitors of Pancreatic Cancer Stem Cells (SN12C, Spheroid) (AID 1259360); conditions: Potency: SN12C spheroid viability; series mostly up to 46.1 µM; also: potency is read from the fitted curve at half-maximal effect
How it was run: (§2)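 Spheroids grown 14 days in stem cell media on nonadherent hydrogel before screening; cells attached 4 h, then compound exposure 48 h at 37C, 5% CO2. CellTiter-Glo luminescence normalized to DMSO (no inhibition) and no-cell wells (full inhibition).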

[6] = Identifying Small Molecule Inhibitors of Pancreatic Cancer Stem Cells (A278, Adherent) (AID 1259361); conditions: series mostly up to 46.1 µM;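 also: viability read after 48 h compound exposure; nearly all actives have a fitted effect of over 35% in size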
How it was run: (§3)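 Monolayer and spheroid cultures are compared. Spheroids form over 14 days in stem cell medium on hydrogel-coated low-attachment plates, then are exposed to compound for 48 h before CellTiter-Glo luminescence.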

[7] = P-glycoprotein substrates identified in KB-3-1 adenocarcinoma cell line, qHTS therapeutic library screen (AID 1346986); conditions: KB-3-1 parental cells viability, CellTiter-Glo, 72 h; series mostly up to 44.5 µM; also: nearly all actives have a fitted effect of over 60% in size;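 also: potency is read from the fitted curve at half-maximal effect; potency is for cytotoxicity meaning loss of cell viability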
How it was run: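 KB-3-1 parental and colchicine-selected P-gp-overexpressing KB-8-5-11 cells (colchicine omitted during assay), 500 cells/well, dosed in dose-response for 72 h at 37 °C; CellTiter-Glo luminescence. Cytotoxic: curve class -1.1 to -2.4, max response >50%, AC50 < 10 uM.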

[8] = P-glycoprotein substrates identified in KB-8-5-11 adenocarcinoma cell line, qHTS therapeutic library screen (AID 1346987); conditions: KB-8-5-11 (P-gp overexpressing) viability, CellTiter-Glo, 72 h; series mostly up to 44.5 µM; also: nearly all actives have a fitted effect of over 65% in size; also: potency is read from the fitted curve at half-maximal effect
How it was run: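 KB-8-5-11, a colchicine-selected P-gp-overexpressing KB-3-1 subline, was grown without colchicine for the assay. Cells were seeded at 500 cells/well, dosed in concentration-response and incubated 72 h at 37 degree C, 5% CO2. Viability was read by CellTiter-Glo luminescence.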

[9] = NS1 protein of Zika virus - qHTS assay to identify small molecule inhibitors in human HEK 293 cells (AID 1347053); conditions: HEK293 ZIKV MR766 infection, NS1 TR-FRET, 24 h; series mostly up to 46.1 µM; also: nearly all actives have a fitted effect of over 55% in size; also: potency is read from the fitted curve at half-maximal effect
How it was run: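 HEK 293 cells pretreated with compound for 1 h, then infected with ZIKV MR766 (MOI 0.5) for 24 h at 37 C. NS1 detected by TR-FRET with two anti-NS1 antibodies; normalized to uninfected (0%) and infected (100%) wells.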

[10] = Identifying Small Molecule Inhibitors of Pancreatic Cancer Stem Cells (Panc1, Spheroid) (AID 1259359); conditions: Panc1 spheroid cancer stem cell viability; series mostly up to 46.1 µM;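 also: potency is read from the fitted curve at half-maximal effect; compound exposure lasted 48 h before reading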
How it was run: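 Luminescent ATP readout (CellTiter-Glo) quantifies surviving cells after a 48 h drug incubation. Normalization uses DMSO wells as no inhibition and media-only wells as full inhibition; bortezomib served as positive control.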

[11] = Identifying Small Molecule Inhibitors of Pancreatic Cancer Stem Cells (Panc1, Adherent) (AID 1259362); conditions: Potency: viability; series mostly up to 46.1 µM; also: potency is read from the fitted curve at half-maximal effect
How it was run: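 Spheroids grown 14 days in stem cell media on hydrogel-coated nonadherent plates; 2D lines seeded directly. Compounds added after 4 h attachment, 48 h at 37C, 5% CO2; CellTiter-Glo luminescence normalized to DMSO (no inhibition) and no-cell wells (full inhibition).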

[12] = Identifying Small Molecule Inhibitors of Pancreatic Cancer Stem Cells (SN12C, Adherent) (AID 1259358); conditions: viability/growth inhibition; series mostly up to 46.1 µM;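 also: cell survival measured after 48 h of compound exposure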; also: potency is read from the fitted curve at half-maximal effect
How it was run: as §3

[13] = Identifying Small Molecule Inhibitors of Pancreatic Cancer Stem Cells (A2780, Spheroid) (AID 1259357); conditions: Potency: A2780 spheroid viability; series mostly up to 46.1 µM;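 also: potency is read from the fitted curve at half-maximal effect; compound exposure lasted 48 h before the ATP luminescence read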
How it was run: as §2

| SMILES | Potency [1] | Potency [2] | Potency [3] | Potency [4] | Potency [5] | IC50 (viability decrease) [6] | Potency [7] | Potency [8] | Potency [9] | Potency [10] | Potency [11] | Potency [12] | Potency [13] |
| --- | --- | --- | --- | --- | --- | --- | --- | --- | --- | --- | --- | --- | --- |
| C1Cc2[nH]nc(-c3nn[nH]n3)c2C1 | inactive | inactive | inactive | inactive | inactive | inactive | inactive | inactive | inactive | – | – | – | – |
| C=CCn1c(=O)c2cnc(Nc3ccc(N4CCN(C)CC4)cc3)nc2n1-c1cccc(C(C)(C)O)n1 | 0.264 µM (active) | 0.332 µM (active) | 0.0833 µM (active) | 0.372 µM (active) | 1.66 µM (active) | 0.59 µM (active) | – | 3.72 µM (active) and 5.8 µM (active) | 0.418 µM (active) | 0.418 µM (active) | 0.59 µM (active) | – | – |
| Clc1cccc(-n2nnnc2NCc2ccccc2Oc2ccccn2)c1Cl | – | inactive | inactive | inactive | – | – | – | – | inactive | – | – | – | – |
| CC=C1NC(=O)[C@H]2CSSCCC=C[C@H](CC(=O)N[C@H](C(C)C)C(=O)N2)OC(=O)[C@H](C(C)C)NC1=O | 0.0148 µM (active) | 0.0209 µM (active) | 0.0187 µM (active) | 0.0148 µM (active) | 0.0053 µM (active) | 0.0053 µM (active) | – | – | 4.18 µM (active) | – | – | 0.0053 µM (active) | – |
| c1nc2nc(Nc3ccc(N4CCOCC4)cc3)nc(NC3CCCCC3)c2[nH]1 | 14.8 µM (active) | 2.64 µM (active) | 2.35 µM (active) | 1.87 µM (active) | – | – | 1.3 µM (active) | 5.26 µM (active) and 632 nM (active) and 1.16 µM (active) | – | – | – | – | – |
| COc1ccc(-n2nc(C(N)=O)c3c2C(=O)N(c2ccc(N4CCCCC4=O)cc2)CC3)cc1 | inactive | inactive | – | inactive | – | – | – | inactive | inactive | – | – | – | – |
| NC(=O)Nc1cc(-c2cccc(F)c2)sc1C(=O)N[C@H]1CCCNC1 | 0.935 µM (active) | 0.0935 µM (active) | – | 0.0833 µM (active) | – | 1.05 µM (active) | – | 14.8 µM (active) and 7.31 µM (active) | 0.264 µM (active) | – | 1.48 µM (active) | – | 18.7 µM (active) |
| CC(C)(O)c1cc2nc(-c3cnc(N)nc3)nc(N3CCOCC3)c2s1 | 0.059 µM (active) | 0.132 µM (active) | 0.148 µM (active) | 0.0662 µM (active) | – | – | 0.411 µM (active) | 105 nM (active) and 517 nM (active) | – | – | – | – | – |
| CC1=C(CO)C(=O)O[C@@H]([C@@H](C)[C@H]2CC[C@H]3[C@@H]4C[C@H]5O[C@]56[C@@H](O)C=CC(=O)[C@]6(C)[C@@H]4CC[C@]23C)C1 | – | 0.526 µM (active) | 0.264 µM (active) | 0.209 µM (active) | 1.66 µM (active) | 0.662 µM (active) | – | 1.18 µM (active) | 1.48 µM (active) | 1.05 µM (active) | 2.96 µM (active) | – | 0.935 µM (active) |
| CC(C)(C)c1cc(NC(=O)Nc2ccc(-c3cn4c(n3)sc3cc(OCCN5CCOCC5)ccc34)cc2)no1 | inactive | inactive | inactive | inactive | – | 10.5 µM (active) | – | inactive | inactive | – | – | – | – |
| CC(C)c1nn(-c2c(Cl)cccc2Cl)c2nc(Cc3ccc(OCCO)cc3)[nH]c(=O)c12 | – | 0.132 µM (active) | 0.148 µM (active) | 0.105 µM (active) | – | – | – | 118 nM (active) and 103 nM (active) | 0.166 µM (active) | – | – | – | – |
| COCCOc1ccc2c(c1)ncn2-c1ccc2cccc(N3CCC(N)CC3)c2n1 | – | 14.8 µM (active) | 18.7 µM (active) | 23.5 µM (active) | – | – | – | 23.5 µM (active) | – | – | – | – | – |
| CC(C)c1cnn2c(NCc3ccccc3)cc(N[C@@H](CO)[C@H](O)CO)nc12 | 0.469 µM (active) | 0.264 µM (active) | 0.372 µM (active) | 0.296 µM (active) | – | – | – | 1.18 µM (active) and 4.61 µM (active) | 0.526 µM (active) | – | – | – | – |
| CC(=O)Nc1sc2c(c1-c1nc3ccccc3s1)CNC2 | 16.6 µM (active) | 14.8 µM (active) | 16.6 µM (active) | 13.2 µM (active) | – | – | – | 16.6 µM (active) and 13 µM (active) | inactive | – | – | inactive | – |
| CCc1c2c(nc3ccc(O)cc13)-c1cc3c(c(=O)n1C2)COC(=O)[C@]3(O)CC | 0.0021 µM (active) | 0.0023 µM (active) | 0.0021 µM (active) | inactive | – | – | – | 0.231 µM (active) | 0.0037 µM (active) | – | – | – | – |
| CS(=O)(=O)c1ccc(-c2cnc(N)c(C(=O)Nc3ccccc3)n2)cc1 | inactive | 10.5 µM (active) | 13.2 µM (active) | 4.18 µM (active) | – | – | inactive | – | inactive | – | – | – | – |
